The values below come from PubChem BioAssay (NCI).

This is part of a sample that, as a whole, favours compounds with a hit. Of some 79,000 tested, about 15% had one in any assay. Unmarked numbers belong to inactive results. Active and inactive are the calls of the source. Rule as the data show it: active = growth inhibition above about 70%; inactive = the rest.

Assay [1] is described as follows: NCI Yeast Anticancer Drug Screen. Data for the rad50 strain (AID 155).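 Also: 0% = growth of vehicle-only cultures of the same strain.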 The settings on record: S. cerevisiae rad50 strain growth inhibition, stronger effect = higher value. The essentials:
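Cells are treated with compound, grown, and their growth is then scored against vehicle-only cultures of the same repair-deficient yeast strain.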

Assay [2] is described as follows: NCI Yeast Anticancer Drug Screen. Data for the mec2-1 strain (AID 157). The settings on record: S. cerevisiae mec2-1 strain, stronger effect = higher value. The method in brief: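 Readout is yeast growth inhibition, normalised to vehicle-treated controls, in the mec2-1 strain exposed to compound.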
Assay [3] in a line: NCI Yeast Anticancer Drug Screen. Data for the sgs1 mgt1 strain (AID 161).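 Also: 0% = growth of cultures given vehicle only.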 Particulars: S. cerevisiae sgs1 mgt1 strain, stronger effect = higher value. The essentials: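 Compounds are added to genetically altered yeast, and growth is compared with cultures given vehicle alone to give percent inhibition.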
Assay [4] is described as follows: NCI Yeast Anticancer Drug Screen. Data for the cln2 rad14 strain (AID 165).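 Also: 0% = growth equal to vehicle treated cultures.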 The settings on record: S. cerevisiae cln2 rad14 strain, stronger effect = higher value. The method in brief: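 Relative to vehicle controls, growth inhibition of compound-treated cln2 rad14 yeast was recorded.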
A short description of assay [5]: NCI Yeast Anticancer Drug Screen. Data for the bub3 strain (AID 167). The settings on record: S. cerevisiae bub3 mutant strain, stronger effect = higher value. The method in brief: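 Part of a panel of yeast mutants defective in DNA damage repair or cell cycle regulation. Each strain is grown with compound, and inhibition is calculated relative to solvent-treated cultures.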

A short description of assay [6]: NCI Yeast Anticancer Drug Screen. Data for the mlh1 rad18 strain (AID 175). The settings on record: S. cerevisiae mlh1 rad18 strain growth inhibition, stronger effect = higher value. The method in brief: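 Test agents were incubated with a yeast strain of defined genotype (DNA damage repair defect). Inhibition of growth was derived by comparison with vehicle-exposed cultures.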

Where [7] appears, read: at 5.0 µM (retest, dose inferred, filed as 0.5).
Setting [8] is: at 50.0 µM (retest, dose inferred, filed as 5.0).

`C(=N\N=C\c1ccc2c(c1)OCO2)/c1ccc2c(c1)OCO2`: the growth inhibition in assay [1] (setting [7]) is 2%; in assay [1] (setting [8]) it was 4%; in assay [1] (at 50.0 µM) it was 3.1%; in assay [2] (setting [7]) it was 3%; in assay [2] (setting [8]), 2%; in assay [2] (at 50.0 µM) it was -4.3%. The growth inhibition in assay [3] (setting [7]) is 0%; in assay [3] (setting [8]) it was 6%; in assay [3] (at 50.0 µM), -3.7%; in assay [4] (setting [7]), -32%; in assay [4] (setting [8]) it was -6%; in assay [4] (at 50.0 µM), 75.9% (active). Further, the growth inhibition in assay [5] (setting [7]) is 3%; in assay [5] (setting [8]), 1%; in assay [5] (at 50.0 µM) it was 3.9%; in assay [6] (setting [7]), 10%; in assay [6] (setting [8]), 21%; in assay [6] (at 50.0 µM) it was 6.45%.
As for `CC1(c2cccs2)C(C#N)(C#N)C1(C#N)C#N`, the growth inhibition in assay [1] (setting [7]) was 17%; in assay [1] (setting [8]), 42%; in assay [1] (at 50.0 µM) it was 92.8% (active); in assay [2] (setting [7]) it was 9%; in assay [2] (setting [8]), 44%; in assay [2] (at 50.0 µM) it was 95.8% (active). Further, the growth inhibition in assay [3] (setting [7]) was 17%; in assay [3] (setting [8]) it was 39%; in assay [3] (at 50.0 µM), 96% (active); in assay [4] (setting [7]) it was -5%; in assay [4] (setting [8]), 30%; in assay [4] (at 50.0 µM) it was 98.4% (active). In addition, the growth inhibition in assay [5] (setting [7]) was -4%; in assay [5] (setting [8]), 36%; in assay [5] (at 50.0 µM), 95.5% (active); in assay [6] (setting [7]) it was 9%; in assay [6] (setting [8]), 47%; in assay [6] (at 50.0 µM), 98.5% (active).
Regarding `Nc1ccc(SC23CC4CC(CC(C4)C2)C3)cc1`, the growth inhibition is 1% in assay [1] (setting [7]); 74% (active) in assay [1] (setting [8]); 94.1% (active) in assay [1] (at 50.0 µM); 0% in assay [2] (setting [7]); 42% in assay [2] (setting [8]); 94.4% (active) in assay [2] (at 50.0 µM). Further, the growth inhibition in assay [3] (setting [7]) was 9%; in assay [3] (setting [8]), 78% (active); in assay [3] (at 50.0 µM), 96% (active); in assay [4] (setting [7]), -69%; in assay [4] (setting [8]) it was 61%; in assay [4] (at 50.0 µM), 95.1% (active). Besides, the growth inhibition is 40% in assay [5] (setting [7]); 33% in assay [5] (setting [8]); 95.7% (active) in assay [5] (at 50.0 µM); 10% in assay [6] (setting [7]); 91% (active) in assay [6] (setting [8]); 89.2% (active) in assay [6] (at 50.0 µM).
Turning to `CCCCCN(CCCCC)C(C)C(=O)c1ccc2cc(Br)c3ccccc3c2c1` (configuration not stated), the growth inhibition in assay [1] (setting [7]) is 17%; in assay [1] (setting [8]) it was 61%; in assay [1] (at 50.0 µM), 93.9% (active); in assay [2] (setting [7]) it was 9%; in assay [2] (setting [8]), 46%; in assay [2] (at 50.0 µM), 90.4% (active). The growth inhibition in assay [3] (setting [7]) was 13%; in assay [3] (setting [8]), 71% (active); in assay [3] (at 50.0 µM) it was 90.7% (active); in assay [4] (setting [7]) it was -2%; in assay [4] (setting [8]), 42%; in assay [4] (at 50.0 µM), 88.7% (active). Also, the growth inhibition was 14% in assay [5] (setting [7]); 66% in assay [5] (setting [8]); 87.1% (active) in assay [5] (at 50.0 µM); 7% in assay [6] (setting [7]); 63% in assay [6] (setting [8]); 95.5% (active) in assay [6] (at 50.0 µM).
As for `CN1CC[C@@H](c2ccccc2)[C@@H](O)C1`, the growth inhibition in assay [1] (setting [7]) was 0%; in assay [1] (setting [8]), -11%; in assay [1] (at 50.0 µM) it was 6.3%; in assay [2] (setting [7]), 4%; in assay [2] (setting [8]) it was -4%; in assay [2] (at 50.0 µM), 12%. The growth inhibition was 2% in assay [3] (setting [7]); -10% in assay [3] (setting [8]); 49.1% in assay [3] (at 50.0 µM); -3% in assay [4] (setting [7]); -11% in assay [4] (setting [8]); -1.15% in assay [4] (at 50.0 µM). In addition, the growth inhibition in assay [5] (setting [7]) was 0%; in assay [5] (setting [8]) it was -3%; in assay [5] (at 50.0 µM), 3.5%; in assay [6] (setting [7]), -1%; in assay [6] (setting [8]), -29%; in assay [6] (at 50.0 µM), 9.55%.
For the molecule `CC(C)(C)CCCC(C(=O)O)c1ccccc1` (configuration not stated), the growth inhibition was 0% in assay [1] (setting [7]); 50% in assay [1] (setting [8]); 82.6% (active) in assay [1] (at 50.0 µM); -10% in assay [2] (setting [7]); 54% in assay [2] (setting [8]); 75.8% (active) in assay [2] (at 50.0 µM). Further, the growth inhibition in assay [3] (setting [7]) was -2%; in assay [3] (setting [8]), 31%; in assay [3] (at 50.0 µM), 63%; in assay [4] (setting [7]), -10%; in assay [4] (setting [8]) it was 60%; in assay [4] (at 50.0 µM), 76.8% (active). Moreover, the growth inhibition was -7% in assay [5] (setting [7]); 57% in assay [5] (setting [8]); 55.1% in assay [5] (at 50.0 µM); -7% in assay [6] (setting [7]); 49% in assay [6] (setting [8]); 85.1% (active) in assay [6] (at 50.0 µM).
Take `C=CC1(C)CCC2C(=CCC3C(C)(COC4OC(CO)C(O)C(O)C4O)C(O)CCC23C)C1` (configuration not stated): the growth inhibition in assay [1] (setting [7]) was -4%; in assay [1] (setting [8]), 99% (active); in assay [1] (at 50.0 µM), 93.2% (active); in assay [2] (setting [7]), -1%; in assay [2] (setting [8]) it was 99% (active); in assay [2] (at 50.0 µM), 93.9% (active). The growth inhibition in assay [3] (setting [7]) was -3%; in assay [3] (setting [8]) it was 43%; in assay [3] (at 50.0 µM) it was 93.8% (active); in assay [4] (setting [7]) it was -1%; in assay [4] (setting [8]), 70% (active); in assay [4] (at 50.0 µM), 91.5% (active). Moreover, the growth inhibition in assay [5] (setting [7]) is 18%; in assay [5] (setting [8]), 92% (active); in assay [5] (at 50.0 µM) it was 93.6% (active); in assay [6] (setting [7]), -3%; in assay [6] (setting [8]), 99% (active); in assay [6] (at 50.0 µM), 92.8% (active).
Take `O=C(CCCCOCCCCC(=O)OCC1CCCO1)OCC1CCCO1` (configuration not stated): the growth inhibition in assay [1] (setting [7]) was -1%; in assay [1] (setting [8]), -2%; in assay [1] (at 50.0 µM), 9.1%; in assay [2] (setting [7]), 0%; in assay [2] (setting [8]), 2%; in assay [2] (at 50.0 µM), 16.9%. Also, the growth inhibition is -91% in assay [3] (setting [7]); 4% in assay [3] (setting [8]); 45% in assay [3] (at 50.0 µM); 2% in assay [4] (setting [7]); -9% in assay [4] (setting [8]); 10.3% in assay [4] (at 50.0 µM). Moreover, the growth inhibition in assay [5] (setting [7]) is -4%; in assay [5] (setting [8]) it was -3%; in assay [5] (at 50.0 µM), 13.5%; in assay [6] (setting [7]), -1%; in assay [6] (setting [8]), -12%; in assay [6] (at 50.0 µM) it was 18.1%.
`CCCCN(c1ccccc1)c1ncnc2c1ncn2C`: the growth inhibition in assay [1] (setting [7]) is 1%; in assay [1] (setting [8]), 83% (active); in assay [1] (at 50.0 µM), 89.7% (active); in assay [2] (setting [7]) it was -3%; in assay [2] (setting [8]), 86% (active); in assay [2] (at 50.0 µM), 79.8% (active). Further, the growth inhibition was 0% in assay [3] (setting [7]); 86% (active) in assay [3] (setting [8]); 89% (active) in assay [3] (at 50.0 µM); 0% in assay [4] (setting [7]); 76% (active) in assay [4] (setting [8]); 74.2% (active) in assay [4] (at 50.0 µM). Besides, the growth inhibition in assay [5] (setting [7]) is 6%; in assay [5] (setting [8]) it was 88% (active); in assay [5] (at 50.0 µM) it was 79.2% (active); in assay [6] (setting [7]), 5%; in assay [6] (setting [8]), 89% (active); in assay [6] (at 50.0 µM), 89.9% (active).
